Only some compounds are listed: those with a hit (about 6.3% of all), similar ones and a draw of the others.
TGFb SMAD3 inh – qHTS for Inhibitors of TGF-b | 1.2% of 410,000 active | HepG2 CAGA-GFP TGF-b/SMAD3 reporter, GFP fluorescence, 18 h; TGF-beta stimulated, 500 pg/mL final | Potency, µM (series often up to 46.1 µM), without a hit: at the top dose activity, negative = inhibition, hits mostly inhibitors; also: % is scaled to controls: 0 for no effect and ±100 for the full control effect; nearly all actives have a fitted effect of over 65% in size
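HEPG2 CAGA-GFP reporter cells (1000/well, DMEM with 1% FBS) received compounds, then recombinant TGF-beta at 500 pg/mL final for 18 hours at 37 degrees C. Per-cell GFP summed per well was normalised to unstimulated and stimulated DMSO controls before curve fitting.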
ATXN2 expr inh – Primary qHTS for Inhibitors of ATXN expression; HEK-293 ATXN2-luciferase reporter, luminescence, 24 h; 0.72% of 360,000 active; Potency, µM (doses to about 57 µM), without a hit: top-dose activity change, negative = inhibition, usual class: inhibitors; also: % is scaled to controls: 0 for no effect and ±100 for the full control effect; nearly all actives have a fitted effect of over 55% in size
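qHTS (up to 57 uM final) was run with 24 h compound exposure of reporter cells at 37 °C. Each well was multiplexed: SteadyGlo luminescence measured ATXN2-luciferase expression after a fluorogenic Gly-Phe-AFC viability readout (25 uM final).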
HepG2 viability – qHTS for Inhibitors of TGF-b: Cytotox Counterscreen; HepG2 CAGA-GFP viability, ATP luminescence, 18 h; Potency, µM (titrated, usually from 46.1 µM), inactives show at the top dose activity change, negative = cytotoxicity, usual class: cytotoxic; AID 588856, 2011; 0.76% of 410,000 active
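HepG2 CAGA-GFP cells (1000/well, DMEM with 1% FBS) received compound, then TGF-beta at 500 pg/mL final, and were incubated 18 hours at 37 degrees C. Viability was read by CellTiter-Glo luminescence. Media-only wells were set as complete cell-killing and DMSO as no toxicity.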
VP16 counter – VP16 counterscreen qHTS for inhibitors of ROR gamma transcriptional activity | Drosophila S2 Gal4-VP16 UAS-luciferase, luminescence, 20 h | Potency, µM (highest dose often 53.6 µM), without a hit: at the top dose activity, negative = inhibition, actives largely listed as inhibitors | 3.5% of 310,000 active | AID 2546, 2010;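 also: Gal4-VP16 expression switched on by copper sulfate through the metallothionein promoter; % is scaled to controls: 0 for no effect and ±100 for the full control effect; nearly all actives have a fitted effect of over 50% in size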
S2 tox – Viability Counterscreen for Primary qHTS for Inhibitors of ATXN expression | 0.49% of 400,000 active | Potency, µM (series often up to 56.7 µM), usual class: cytotoxic | S2 cells (HEK-293 line with an ATXN2-luciferase reporter) viability, CellTiter-Fluor protease fluorescence, 24 h; also: nearly all actives have a fitted effect of over 40% in size
RORgamma inh – qHTS for inhibitors of ROR gamma transcriptional activity | Nuclear receptor ROR-gamma (Mus musculus), P51450 | Drosophila S2 Gal4-RORgamma UAS-luciferase reporter, 20 h | Potency, µM (top dose mostly 53.6 µM), without a hit: at the highest dose activity change, negative = inhibition, most hits filed as inhibitors | 5.4% of 310,000 active | AID 2551, 2010; also: % is scaled to controls: 0 for no effect and ±100 for the full control effect; nearly all actives have a fitted effect of over 60% in size
Target sequence (P51450 whole entry, looked up, the tested form may be a part): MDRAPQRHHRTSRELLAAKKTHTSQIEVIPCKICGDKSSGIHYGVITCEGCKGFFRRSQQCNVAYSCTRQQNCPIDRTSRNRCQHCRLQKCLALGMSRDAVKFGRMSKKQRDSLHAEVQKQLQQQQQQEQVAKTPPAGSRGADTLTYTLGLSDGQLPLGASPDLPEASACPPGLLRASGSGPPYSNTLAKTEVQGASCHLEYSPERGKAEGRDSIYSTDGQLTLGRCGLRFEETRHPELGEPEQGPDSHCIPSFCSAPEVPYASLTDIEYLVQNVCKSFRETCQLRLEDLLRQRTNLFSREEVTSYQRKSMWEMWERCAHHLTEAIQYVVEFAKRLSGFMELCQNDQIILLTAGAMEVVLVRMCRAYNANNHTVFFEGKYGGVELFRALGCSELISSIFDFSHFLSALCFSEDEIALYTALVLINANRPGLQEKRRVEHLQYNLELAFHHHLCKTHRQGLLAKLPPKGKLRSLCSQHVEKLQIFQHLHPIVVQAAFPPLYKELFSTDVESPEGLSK
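Stable Schneider cell line, Gal4 DNA-binding domain fused to ROR gamma, UAS-luciferase. Cmpd 1 hr RT → CuSO4 700 uM final → 20 hr RT → luciferase reagent 10 min → luminescence.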
An asterisk follows results filed as active; i = inactive; ? = inconclusive; nt = no result shown; [ ] = another dose, or the depositor's remark. Calls follow the shape of the dose curve; as a rule, active = well fitted curve in the direction sought with a large enough effect; inconclusive = small, poorly fitted or top-dose-only effect, or another doubt; inactive = no such curve, though single readings can be large; an effect the other way counts as inactive or inconclusive. Potency is read from the fitted curve at half-maximal effect.

SMILES | TGFb SMAD3 inh | ATXN2 expr inh | HepG2 viability | VP16 counter | S2 tox | RORgamma inh
COc1ccc(/C=C/c2nnc(NC(=O)COc3ccc(Cl)cc3)s2)cc1 | 3% | nt | 0% | nt | nt | nt
Cc1nc2ccccc2n1CC(O)COc1ccc(C(=O)O)cc1 (stereo not drawn) | -3% | -7% | 16% | nt | i | nt
COC1[C@@H](O[C@@H]2O[C@H](C)[C@@H](O[C@H]3C[C@@](C)(O)[C@H](OC(=O)CC(C)C)[C@H](C)O3)[C@H](N(C)C)[C@H]2O)[C@@H](CC=O)C[C@@H](C)[C@@H](O)/C=C/C=C/C[C@@H](C)OC(=O)C[C@H]1OC(C)=O (stereo partly drawn) | nt | nt | nt | nt | i | nt
CCOC(=O)C(CC)(CC)C(=O)/C=C/c1cccc(Br)c1 | 14µM* | ? | -116% | nt | ? | nt
O=C(COc1ccccc1Cl)c1ccc2c(c1)CCCC2 | -3% | 51% | -5% | ? | i | 14µM*
CCc1ccc2c(c1)c(=O)c(C(=O)c1ccccc1)cn2CC(=O)Nc1ccc(C)c(Cl)c1 | -1% | 14% | 3% | nt | i | nt
O=C(Cc1ccc(Cl)cc1)Nc1cccc(S(=O)(=O)N2CCCCC2)c1 | ? | ? | -29% | nt | i | nt
COc1cccc(-c2cc(C(=O)Nc3cccc(O)c3)no2)c1 | -29% | -10% | -49% | 2.5µM* | i | 0.89µM*
COc1ccc(NC(=O)CC2C(=O)N(c3cccc(OC)c3)C(=O)N2Cc2cccnc2)cc1 (stereo not drawn) | -7% | nt | -6% | nt | nt | nt
CC1CCC(NC(=O)c2ccc3c(c2)N(Cc2cccc(Cl)c2)C(=O)c2ccccc2S3=O)CC1 (stereo not drawn) | -8% | nt | 0% | nt | nt | nt
O=C(O)/C=C/c1cn(Cc2ccccc2)nc1-c1ccccc1 | 0% | 5% | -1% | -3% | i | 14%
O=C(NNC(=O)c1cccnc1SCc1cccc([N+](=O)[O-])c1)c1ccccn1 | ? | 7.9µM* | -18% | 5µM* | i | 3.5µM*
CN(C)S(=O)(=O)c1cccc(NC(=S)N/N=C/c2ccco2)c1 | ? | nt | -1% | 3.2µM* | i | 1.1µM*
O=C(NCC1CC1)c1ccc2c3n(nc2c1)-c1ccccc1CO3 | -6% | -11% | -42% | ? | i | 14µM*
Cc1ccc(NC(=O)c2cc3nc(-c4ccccc4)cc(-c4ccccc4)n3n2)cc1 | 2% | nt | -5% | nt | nt | nt
O=C(N/N=C/c1ccc(OC2CSC2)cc1)c1ccccc1 | -8% | 5% | -25% | -25% | ? | ?
O=C(/C=C/c1ccco1)NC(=S)Nc1nc(-c2ccc3ccccc3c2)cs1 | 3% | 5% | -1% | ? | i | 7.9µM*
O=C(NC1CCCC1)c1cc(Nc2cccc(C(F)(F)F)c2)nc2ccccc12 | -28% | -3% | -19% | nt | i | nt
C[N+](C)(C)c1ccc(/C=C/c2ccnc3ccccc23)cc1 | ? | nt | 2% | nt | nt | nt
CCCCNc1ccc(C(CC(N)=O)NC(=O)Cc2cccc3ccccc23)cc1[N+](=O)[O-] (stereo not drawn) | -5% | 0% | -6% | -6% | i | 15%
Cc1cc(NC(=O)c2ccc(Br)c([N+](=O)[O-])c2)no1 | -12% | 4% | 0% | -9% | i | -14%
CC(C(=O)N1CCCC1)N(c1ccccc1)S(C)(=O)=O (stereo not drawn) | nt | nt | nt | -5% | nt | -25%
Cc1ccc(Cn2c(SCc3ccc(C(=O)NC4CCCCC4)cc3)nc3ccncc32)cc1 | ? | ? | -29% | nt | ? | nt
OCC[C@@H]1C[C@H](O)[C@@H](O)[C@@]2(OCc3ccc(CO)cc32)O1 | -4% | 4% | -35% | nt | i | nt
O=C1c2ccncc2C(=O)N1CO | 8% | -4% | 3% | -8% | i | -15%
SMILES | TGFb SMAD3 inh | ATXN2 expr inh | HepG2 viability | VP16 counter | S2 tox | RORgamma inh
CC12CC3CC(C)(C1)CC(C(=O)NC(=S)N1CCCCC1)(C3)C2 | 6% | 6% | -25% | ? | i | 0.45µM*
O=C(Nc1nc(-c2ccc(F)cc2)cs1)c1cnccn1 | 0% | -2% | -19% | ? | i | 2.2µM*
CCC1=NN(C(=O)C(=O)Nc2ccc(Br)cc2)C(O)(C(F)(F)F)C1 (stereo not drawn) | ? | 8%[11.3 µM] | -23% | 5µM* | i | 2.8µM*
CCCC(=O)N1CCN(c2ccc(NC(=O)c3cc4ccccc4o3)cc2Cl)CC1 | -12% | 14µM* | -9% | ? | 18µM* | 0%
O=C(Cc1ccccc1)NCC(=O)OCC(=O)c1cccc2ccccc12 | 4% | nt | -17% | nt | nt | nt
O=C(/C=C/c1ccc(Cl)cc1)NC(=S)NN1CCCCC1c1cccnc1 (stereo not drawn) | nt | nt | nt | ? | nt | 2µM*
Cc1cccc(Nc2nc3c(s2)CCCC3)c1 | ? | 124% | -35% | -18% | i | -6%
CCCCCCOc1ccc(/C=C/C(=O)Nc2sc3c(c2C(=O)OC)CCC3)cc1OC | 7.9µM* | ? | -102% | nt | 14µM* | nt
CCN(CC)c1ccc2c(c1)oc(=O)c1c(Cl)cc(=O)oc12 | ? | ? | 14µM* | ? | ? | ?
C/C(Cn1nnc([N+](=O)[O-])n1)=N\NC(=O)c1ccc(O)cc1 | 11µM* | nt | -31% | 7.9µM* | ? | 2.8µM*
CN1CCN(S(=O)(=O)c2cccc(C(=O)N(C)CC(=O)Nc3ccc(Cl)c(Cl)c3)c2)CC1 | ? | ? | -20% | nt | i | nt
COC(=O)c1c(NC(=S)NN2CCN(C)CC2)sc2c1CCC(C)C2 (stereo not drawn) | ? | ? | -40% | 5µM* | ? | 2µM*
O=c1c(=O)n(-c2cccc(Cl)c2)ccn1Cc1cccc(F)c1 | 0% | nt | -15% | nt | nt | nt
O=C(N/N=C(\c1ccccc1)c1cccnc1)C(O)(c1ccccc1)c1ccccc1 | -15% | 0% | 11µM* | -7% | i | 7%
CCn1cc(CN2CCCC(C(=O)Nc3cccc(-n4cccn4)c3)C2)cn1 (stereo not drawn) | -2% | nt | -8% | nt | ? | nt
C=CCNC(=S)NC(=O)c1csc([N+](=O)[O-])c1 | -30% | -17% | 14% | ? | i | ?
CC(C)c1nc(=S)n(-c2ccccc2)[nH]1 | 0% | 13% | 13% | ? | i | 5.6µM*
Cc1cccc(OCCCC(=O)Nc2nccs2)c1C | 0% | -20% | 17% | -2% | i | 3.2µM*
COCC1CCCN(Cc2ccc3c(c2)CN(C(=O)c2sc(C)nc2C)CCO3)C1 (stereo not drawn) | nt | nt | nt | nt | i | nt
O=c1c(Cl)nc2cc(Cl)ccc2n1CCNc1ncc(C(F)(F)F)cc1Cl | -8% | -12% | -1% | 5µM* | ? | 11µM*
CC(=O)c1sc(N/N=C\c2ccccc2O)nc1C | 15% | 29% | 5% | 4µM* | i | 1.4µM*

Screens from PubChem BioAssay.
